Experiment [1] concerns the target Mitogen-activated protein kinase kinase kinase kinase 4 (Homo sapiens) (UniProt O95819). Conditions: at 1 µM.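 Note: reported figure is an averaged inhibition value.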
For experiment [2], the target named is Dual specificity mitogen-activated protein kinase kinase 1 (Homo sapiens) (UniProt Q02750). Conditions: at 0.1 µM.
Experiment [3] shares this target. To be noted: at 1 µM.
In experiment [4] the target is Misshapen-like kinase 1 (Homo sapiens) (UniProt Q8N4C8). Conditions: at 0.1 µM.
The target is the same in experiment [5]. To be noted: at 1 µM.
Experiment [6] addresses T1, Serine/threonine-protein kinase 4 (Homo sapiens) (UniProt Q13043).
T1 sequence (whole entry): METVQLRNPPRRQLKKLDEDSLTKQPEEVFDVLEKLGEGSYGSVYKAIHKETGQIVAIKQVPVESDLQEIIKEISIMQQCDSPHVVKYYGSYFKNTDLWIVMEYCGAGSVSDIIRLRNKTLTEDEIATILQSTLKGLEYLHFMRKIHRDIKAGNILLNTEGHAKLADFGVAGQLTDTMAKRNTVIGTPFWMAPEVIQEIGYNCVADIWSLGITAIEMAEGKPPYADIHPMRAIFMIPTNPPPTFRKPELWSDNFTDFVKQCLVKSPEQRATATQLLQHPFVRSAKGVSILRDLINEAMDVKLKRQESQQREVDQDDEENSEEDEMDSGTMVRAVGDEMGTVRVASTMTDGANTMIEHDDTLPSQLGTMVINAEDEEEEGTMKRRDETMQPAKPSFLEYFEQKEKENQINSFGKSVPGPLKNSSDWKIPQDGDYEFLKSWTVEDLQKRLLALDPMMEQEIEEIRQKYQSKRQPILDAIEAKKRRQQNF
To be noted: at 0.1 µM.

The target in experiment [7] is T1, Serine/threonine-protein kinase 4 (Homo sapiens). To be noted: at 1 µM.
The target in experiment [8] is T2, Serine/threonine-protein kinase 3 (Homo sapiens) (UniProt Q13188).
T2 sequence (whole entry): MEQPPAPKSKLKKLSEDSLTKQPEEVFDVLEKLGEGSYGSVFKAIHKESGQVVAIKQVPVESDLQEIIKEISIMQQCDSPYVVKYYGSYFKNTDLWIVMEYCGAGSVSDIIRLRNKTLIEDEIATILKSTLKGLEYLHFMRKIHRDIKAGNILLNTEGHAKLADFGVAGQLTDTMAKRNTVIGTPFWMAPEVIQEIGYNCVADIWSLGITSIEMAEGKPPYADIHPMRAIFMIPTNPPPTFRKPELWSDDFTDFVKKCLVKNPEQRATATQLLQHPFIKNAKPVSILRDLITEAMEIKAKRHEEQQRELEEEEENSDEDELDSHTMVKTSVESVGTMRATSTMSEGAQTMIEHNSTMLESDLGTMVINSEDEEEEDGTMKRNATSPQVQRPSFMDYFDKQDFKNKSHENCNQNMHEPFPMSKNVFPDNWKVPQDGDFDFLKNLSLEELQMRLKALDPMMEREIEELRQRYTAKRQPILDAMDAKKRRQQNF
Conditions: at 0.1 µM.

Experiment [9] deals with T2, Serine/threonine-protein kinase 3 (Homo sapiens). To be noted: at 1 µM.
In experiment [10] the target is Serine/threonine-protein kinase 26 (Homo sapiens) (UniProt Q9P289). Conditions: at 0.1 µM.
Chain of Serine/threonine-protein kinase 26 (Homo sapiens) (Q9P289 2-416 limits assumed): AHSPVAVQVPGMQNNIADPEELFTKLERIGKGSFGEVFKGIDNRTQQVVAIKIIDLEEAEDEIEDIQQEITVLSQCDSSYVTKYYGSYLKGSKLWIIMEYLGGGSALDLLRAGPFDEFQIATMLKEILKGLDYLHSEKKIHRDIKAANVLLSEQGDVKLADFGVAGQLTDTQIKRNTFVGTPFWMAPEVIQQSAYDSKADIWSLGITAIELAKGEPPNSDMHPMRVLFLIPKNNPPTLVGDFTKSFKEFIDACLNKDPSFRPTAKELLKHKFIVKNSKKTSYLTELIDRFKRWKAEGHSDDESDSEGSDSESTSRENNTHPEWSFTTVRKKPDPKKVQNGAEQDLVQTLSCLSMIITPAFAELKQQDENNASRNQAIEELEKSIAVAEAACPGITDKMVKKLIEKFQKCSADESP

Chain of Misshapen-like kinase 1 (Homo sapiens) (Q8N4C8 whole entry, looked up): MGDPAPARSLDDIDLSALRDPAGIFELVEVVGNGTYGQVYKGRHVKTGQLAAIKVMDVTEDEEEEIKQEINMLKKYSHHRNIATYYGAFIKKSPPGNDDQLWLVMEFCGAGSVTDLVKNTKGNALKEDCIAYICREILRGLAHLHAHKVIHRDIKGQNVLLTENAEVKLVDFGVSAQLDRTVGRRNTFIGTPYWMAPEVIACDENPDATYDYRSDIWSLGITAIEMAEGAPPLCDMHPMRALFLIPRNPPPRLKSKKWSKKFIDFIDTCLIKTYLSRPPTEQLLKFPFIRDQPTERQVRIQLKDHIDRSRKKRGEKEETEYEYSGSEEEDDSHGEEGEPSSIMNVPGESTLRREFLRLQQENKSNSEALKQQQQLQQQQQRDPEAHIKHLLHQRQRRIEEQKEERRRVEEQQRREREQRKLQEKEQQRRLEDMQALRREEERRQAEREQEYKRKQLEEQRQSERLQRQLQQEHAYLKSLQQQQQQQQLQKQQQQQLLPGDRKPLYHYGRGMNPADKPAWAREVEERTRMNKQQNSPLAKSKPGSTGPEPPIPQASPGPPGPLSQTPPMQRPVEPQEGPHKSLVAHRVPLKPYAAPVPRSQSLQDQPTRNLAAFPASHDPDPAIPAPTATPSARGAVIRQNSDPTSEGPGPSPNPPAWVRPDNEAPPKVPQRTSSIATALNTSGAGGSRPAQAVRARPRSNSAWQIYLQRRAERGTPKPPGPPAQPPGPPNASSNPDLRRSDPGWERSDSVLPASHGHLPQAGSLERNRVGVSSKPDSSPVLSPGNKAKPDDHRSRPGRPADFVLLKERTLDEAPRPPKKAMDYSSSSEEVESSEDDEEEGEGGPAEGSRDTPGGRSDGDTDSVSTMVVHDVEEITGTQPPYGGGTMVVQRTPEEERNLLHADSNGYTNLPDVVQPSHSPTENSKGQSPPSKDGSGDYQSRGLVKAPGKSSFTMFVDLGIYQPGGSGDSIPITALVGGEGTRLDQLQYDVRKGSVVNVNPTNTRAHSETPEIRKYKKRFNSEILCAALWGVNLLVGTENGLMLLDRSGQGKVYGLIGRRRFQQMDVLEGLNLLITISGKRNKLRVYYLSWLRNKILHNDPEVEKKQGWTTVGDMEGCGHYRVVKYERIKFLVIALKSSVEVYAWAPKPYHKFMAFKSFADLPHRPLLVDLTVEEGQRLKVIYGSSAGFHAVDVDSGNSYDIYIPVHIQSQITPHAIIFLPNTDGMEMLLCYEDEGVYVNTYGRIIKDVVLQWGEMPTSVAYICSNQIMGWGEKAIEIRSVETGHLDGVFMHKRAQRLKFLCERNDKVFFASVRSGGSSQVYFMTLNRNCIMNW
Chain of Dual specificity mitogen-activated protein kinase kinase 1 (Homo sapiens) (Q02750 whole entry): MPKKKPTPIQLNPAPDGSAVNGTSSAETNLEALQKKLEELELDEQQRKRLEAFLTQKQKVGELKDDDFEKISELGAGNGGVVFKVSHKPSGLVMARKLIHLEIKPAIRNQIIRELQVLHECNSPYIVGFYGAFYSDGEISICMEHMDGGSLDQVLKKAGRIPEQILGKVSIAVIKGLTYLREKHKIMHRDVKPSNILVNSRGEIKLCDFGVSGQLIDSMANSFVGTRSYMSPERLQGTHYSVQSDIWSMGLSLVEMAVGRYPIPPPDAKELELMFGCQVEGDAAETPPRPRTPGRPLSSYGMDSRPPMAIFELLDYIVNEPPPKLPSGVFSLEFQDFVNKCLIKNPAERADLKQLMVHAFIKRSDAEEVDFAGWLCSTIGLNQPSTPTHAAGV
Chain of Mitogen-activated protein kinase kinase kinase kinase 4 (Homo sapiens) (O95819 2-1239 limits assumed): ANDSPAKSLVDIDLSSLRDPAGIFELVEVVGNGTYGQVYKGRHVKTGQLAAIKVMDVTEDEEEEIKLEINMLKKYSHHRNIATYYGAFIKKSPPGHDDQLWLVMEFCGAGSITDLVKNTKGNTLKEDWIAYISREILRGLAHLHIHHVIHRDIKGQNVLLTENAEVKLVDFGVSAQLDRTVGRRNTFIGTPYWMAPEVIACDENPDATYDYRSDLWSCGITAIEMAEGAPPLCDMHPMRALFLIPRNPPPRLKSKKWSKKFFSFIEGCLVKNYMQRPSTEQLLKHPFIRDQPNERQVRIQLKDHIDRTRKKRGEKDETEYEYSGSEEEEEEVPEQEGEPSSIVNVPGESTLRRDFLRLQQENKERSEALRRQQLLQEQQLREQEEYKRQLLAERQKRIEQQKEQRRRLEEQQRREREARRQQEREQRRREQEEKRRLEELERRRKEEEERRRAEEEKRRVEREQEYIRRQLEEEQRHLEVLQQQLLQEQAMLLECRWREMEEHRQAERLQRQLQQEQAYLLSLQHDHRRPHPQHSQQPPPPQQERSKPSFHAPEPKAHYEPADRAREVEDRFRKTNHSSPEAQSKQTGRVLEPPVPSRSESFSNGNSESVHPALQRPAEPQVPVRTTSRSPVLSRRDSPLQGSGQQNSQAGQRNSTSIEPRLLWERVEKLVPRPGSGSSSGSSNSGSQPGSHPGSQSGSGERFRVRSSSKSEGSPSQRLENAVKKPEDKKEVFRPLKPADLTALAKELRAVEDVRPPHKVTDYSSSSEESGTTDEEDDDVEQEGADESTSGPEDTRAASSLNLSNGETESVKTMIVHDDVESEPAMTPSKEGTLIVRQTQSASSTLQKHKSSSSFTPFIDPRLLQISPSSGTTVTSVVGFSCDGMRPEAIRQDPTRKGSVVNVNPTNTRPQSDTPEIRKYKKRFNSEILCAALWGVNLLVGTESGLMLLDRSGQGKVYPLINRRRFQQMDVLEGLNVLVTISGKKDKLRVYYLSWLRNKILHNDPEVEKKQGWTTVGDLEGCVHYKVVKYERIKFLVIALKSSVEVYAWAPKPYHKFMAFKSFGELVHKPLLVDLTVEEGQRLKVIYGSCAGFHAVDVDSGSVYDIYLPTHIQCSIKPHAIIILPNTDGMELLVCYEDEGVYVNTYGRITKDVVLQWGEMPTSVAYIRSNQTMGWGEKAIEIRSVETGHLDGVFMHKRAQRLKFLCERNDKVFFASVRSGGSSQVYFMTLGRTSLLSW

`COc1cc2ncn(-c3cc(OCc4ccccc4C(F)(F)F)c(C(=O)N(C)C)s3)c2cc1OC`: the inhibition in experiment [1] is 2.4%; in experiment [2] it was 0.8%; in experiment [3], 1.58%; in experiment [4], 1.7%; in [5], 2.67%; in experiment [6], -0.01%. The inhibition in experiment [7] was found to be 3.43%; in [8], 1.15%; in [9], 4.03%; in [10] it was 0%.
Take `CCNC(=O)O[C@H]1CN[C@H](C#Cc2cc3ncnc(Nc4ccc(OCc5cccc(F)c5)c(Cl)c4)c3s2)C1`: the inhibition in experiment [1] was found to be 5.98%; in experiment [2] it was 2.35%; in experiment [3], 1.8%; in [4], 4.31%; in experiment [5], 5.58%; in experiment [6], 5.6%. The inhibition in [7] was 5.6%; in experiment [8], 6.17%; in [9], 5.21%; in experiment [10], -1.55%.
For the compound `CNC(=O)c1cccc(C#Cc2cncnc2Nc2ccc(OCc3cccc(F)c3)c(Cl)c2)c1`, the inhibition in experiment [1] was 5.4%; in [2] it was 0.1%; in experiment [3] it was 1.05%; in experiment [4], -0.5%; in experiment [5], 5.14%; in [6], 4.83%. The inhibition in experiment [7] is 8.84%; in [8] it was 5.85%; in experiment [9], 7.85%; in [10] it was 0.31%.
With `COC(=O)Nc1nc2ccc(Oc3ccc(NC(=O)Nc4cccc(Cl)c4)cc3)cc2[nH]1`, the inhibition in experiment [1] turned out to be 3.87%; in experiment [2], 1.15%; in experiment [3], 0.9%; in [4] it was 2.55%; in experiment [5], 4.97%; in experiment [6] it was 2.25%. For the same compound, the inhibition is 1.87% in experiment [7], 3.48% in experiment [8], 4.19% in [9] and -1.11% in [10].
`Nc1nc(-c2cccc(Cl)c2)c(-c2ccc3ncccc3n2)s1`: the inhibition in experiment [1] stood at 60.1%; in experiment [2] it was 5.85%; in experiment [3] it was 5.35%; in experiment [4], 10.7%; in experiment [5] it was 46.9%; in experiment [6], 5.29%. The inhibition was 7.53% in [7], 5.84% in [8], 7.74% in experiment [9] and -1.9% in experiment [10].
In the case of `N#Cc1c(NC(=O)CN2CCOCC2)sc2c1CCCC2`, the inhibition in experiment [1] was 8.62%; in [2] it was 6.12%; in [3], 5.95%; in experiment [4], 6.83%; in experiment [5], 6.87%; in experiment [6] it was 5.59%. Also, the inhibition in experiment [7] is 8.28%; in experiment [8] it was 4.7%; in [9], 8.26%; in [10], -1.62%.
In the case of `CCc1nn2ncccc2c1-c1ccnc(NC2CC2)n1`, the inhibition in experiment [1] came out at 5.59%; in experiment [2] it was 2.65%; in experiment [3], 2.39%; in experiment [4] it was 3.11%; in experiment [5] it was 3.73%; in experiment [6], 1.74%. The inhibition is 3.6% in experiment [7], 1.75% in [8], 5.22% in [9] and -1.35% in experiment [10].
With `NS(=O)(=O)c1ccc(N/N=C2\C(=O)Nc3ccc4ncccc4c32)cc1`, the inhibition in experiment [1] was found to be 82.4%; in experiment [2], 14.3%; in [3], 61.1%; in experiment [4] it was 34.1%; in experiment [5] it was 76.2%; in experiment [6] it was 84.6%. Further, the inhibition in experiment [7] was determined as 89.5%; in experiment [8], 80.3%; in experiment [9] it was 88.3%; in experiment [10], 43.6%.
Regarding `CN1CCC(n2cnc(-c3ccc(F)cc3)c2-c2ccnc(Nc3ccccc3)n2)CC1`, the inhibition stood at 41.2% in experiment [1]; 3.25% in [2]; 4.26% in experiment [3]; 8.59% in [4]; 41.2% in experiment [5]; 3.25% in [6]. The inhibition in experiment [7] came to 6.2%; in [8] it was 1.1%; in [9], 3.6%; in [10], 0.76%.
With `CNC(=O)c1cncc(/C=C/c2ccccc2Cl)c1`, the inhibition in [1] is 15.2%; in experiment [2] it was -0.39%; in experiment [3], 2.24%; in [4], 2.28%; in [5], 15.4%; in [6], 4.63%. Also, the inhibition in experiment [7] is 7.5%; in experiment [8], 5.87%; in experiment [9], 7.94%; in experiment [10], 1.78%.
Consider `COc1cc(Nc2nccc(Nc3ccc4c(C)n[nH]c4c3)n2)cc(OC)c1OC`, for which the inhibition in experiment [1] amounted to 12.4%; in experiment [2], 2.25%; in [3], 4.1%; in [4] it was 2.58%; in [5], 11%; in experiment [6], 5.05%. Also, the inhibition in [7] turned out to be 7.86%; in [8] it was 5.15%; in experiment [9], 6.19%; in experiment [10] it was 1.12%.
Consider `O=S(=O)(CCNCc1ccc(-c2ccc3ncnc(Nc4ccc(OCc5cccc(F)c5)c(Cl)c4)c3c2)o1)c1ccccc1`, for which the inhibition was 10.8% in [1]; 6.48% in [2]; 5.62% in experiment [3]; 5.49% in experiment [4]; 5.63% in experiment [5]; 4.83% in experiment [6]. For the same compound, the inhibition is 7.44% in experiment [7], 8.36% in experiment [8], 9.44% in experiment [9] and -1.43% in [10].
`c1ccc(COc2ccc(Nc3ncnc4ccc(-c5ccco5)cc34)cc2)cc1`: the inhibition in experiment [1] was 6.14%; in experiment [2], 1.63%; in experiment [3], 1.55%; in experiment [4], 4.04%; in [5], 3.27%; in experiment [6] it was -0.04%. The inhibition is 0.76% in [7], 0.84% in [8], 1.9% in experiment [9] and 1.19% in experiment [10].
`O=C(Nc1n[nH]c2cc(-c3ccc(F)cc3)ccc12)C1CC1`: the inhibition was determined as 70.1% in experiment [1]; 3.48% in experiment [2]; 3.42% in experiment [3]; 16.2% in experiment [4]; 56% in experiment [5]; 2.34% in experiment [6]. Also, the inhibition in [7] was 4.72%; in [8], 2.91%; in experiment [9], 4.55%; in [10] it was -1.43%.

As usually defined, the inhibition is the drop in the measured response relative to a control, in per cent.

Values taken from ChEMBL document CHEMBL1961873, “Compounds: GSK PKIS; Assays: Nanosyn kinase panel” (2012).
